Measured values taken from PubChem BioAssay AID624202 (National Center for Advancing Translational Sciences (NCATS), 2012).
Screen size: about 380,000 compounds; about 4,000 (1.1%) were called active. Not shown: some 3% with an inconclusive outcome. Calls come from the whole dose curve; as a rule, active = well fitted activation curve with a large enough effect; inconclusive = small, poorly fitted or top-dose-only effect; inactive = no such curve, though single readings can be large or run the other way. This excerpt belongs to a sample that is enriched for actives.

assay: qHTS Assay to Identify Small Molecule Activators of BRCA1 Expression; conditions: MCF7-BRCA1-FFLuc reporter, luminescence, 48 h; series mostly up to 46.1 µM; activation: at the top concentration; note: nearly all actives have a fitted effect of over 80% in size
Summary of the method: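 Luminescence from a BRCA1-driven firefly luciferase in MCF7 cells was read after 48 h compound exposure at 37 C. Data normalized against DMSO and a 10microM genistein activation control, then curve-fitted across the titration.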
Potency is the fitted concentration of half-maximal effect.

activation, inactive:
CC(=O)c1cc2c(cc1N)OCO2 16.3%
CCOc1ccc(NC(=O)Cn2c(C)ccc(C#N)c2=O)cc1 0%
CCCCC(CC)CNC(=O)C1CCN(S(=O)(=O)c2cccc3nsnc23)CC1 (configuration not stated) -6.65%
O=C(c1cnn2c1NC(=C1CC1)C=C2C(F)F)N1CCc2ccccc2C1 -19.4%
CCOC(=O)c1c(C)[nH]c(C)c1S(=O)(=O)N(C)CC(=O)N1CCN(c2ccccc2)CC1 3.46%
COc1ccc(CCn2cc3c(c2-c2ccc(Br)cc2)c(=O)n(C)c(=O)n3C)cc1OC -7.26%
COc1cc(OC)c(OC)cc1/C=C1\C=Cc2ccccc21 -1.54%
CCOc1ccc(NC(=O)CSc2nnc3c(n2)[nH]c2ccc(S(=O)(=O)N4CCOCC4)cc23)cc1 8.86%
CCOC(=O)c1sc(N)c(C#N)c1COC(=O)C1=COCCO1 -3.85%
CC(C)CNC(=S)NNC(=O)c1ccccc1OC(F)F -0.636%
CC(=O)c1ccc(Nc2nc(C(N)c3ccccc3)cs2)cc1 (configuration not stated) 18.7%
O=C1CC(c2ccccc2)CC2=C1C(c1ccco1)n1nc(C(F)(F)F)nc1N2 (configuration not stated) 0%
COc1ccc(-n2ccnc(NCCc3ccc(Cl)cc3)c2=O)cc1OC -20.9%
COc1ccc(-c2nc(=N)sn2-c2ccccc2)cc1 3.98%
COc1ccccc1-c1sc2ccccc2c1-c1ccc(C(C)=O)cc1 -15.5%
COc1cccc(CNCc2c(C(=O)O)n(Cc3ccc(C)cc3)c3cc(C)ccc23)c1OC 4.07%
O=C(COC(=O)c1ccccc1OCCOc1ccccc1)Nc1cccc(Br)c1 27.6%
CCN(CC)/[N+]([O-])=N/OCOC(=O)Cc1c(C)n(C(=O)c2ccc(Cl)cc2)c2ccc(OC)cc12 -16%
O=C(CCNC(=O)c1ccccc1)NN=Cc1ccc(Br)o1 -7.6%
Cc1ccc(N2CCN(C(=O)CCc3c(C)nc4c(c3C)c(=O)n(C)c(=O)n4C)CC2)c(C)c1 -5.92%
Cc1cc(C)c(NC(=O)CCc2c(C)nc3c(c(C)nn3C(C)(C)C)c2C)c(C)c1 0.411%
CCn1cc(C(=O)N2CCN(c3cc(C)ccc3C)CC2)c(=O)c2cc(S(=O)(=O)N(C)C3CCCCC3)ccc21 3.03%
Cc1cccc(N2CCN(c3ccc(C(=O)O)cc3NC(=O)c3ccccc3F)CC2C)c1 (configuration not stated) 27%
CCc1c(O)nc(SCC(=O)N2CCCCC2)n(-c2ccccc2C)c1=O 6.28%
S=C(Nc1ccc(Cl)cc1Cl)N1CCCC1 97.8%
COc1ccc(CCNc2ncnc3onc(-c4ccc(Cl)cc4)c23)c(OC)c1 -32.5%
COc1ccc(C)cc1NC(=O)CCc1c(C)nn(-c2ccc(N3CCOCC3)nn2)c1C 19.3%
CCC(=O)Nc1ccc(C(=O)Nc2cc(C)on2)cc1 78.7%
Cc1scc(C(=O)NNC(=S)NCC(C)C)c1C 2.45%
CN1CCN(S(=O)(=O)c2ccc(NC(=O)c3ccco3)cc2)CC1 55.6%
Cc1nonc1C1CCCN1C(=O)c1cc(COc2cccc(C(F)(F)F)c2)on1 (configuration not stated) -1.32%
Cn1c(SCC(=O)c2ccc(F)cc2)nnc1-c1ccccn1 30.7%
CCn1cc(C(=O)NCCc2ccccc2)c(=O)c2cc(S(=O)(=O)N3CCCCCC3)ccc21 21.6%
NC(=O)Nc1ccc(/C=C/c2ccnc3ccccc23)cc1 9.16%
CCN(CC(=O)NCCc1ccccc1)S(=O)(=O)c1ccc(C)cc1 -8.5%
Brc1cccc(-c2nnn3c2nc(NC2CCCCC2)c2ccccc23)c1 -3.57%
O=C(Cn1nc(CNc2ccc(Cl)cc2)[n+]2c1CCCCC2)c1ccc(Cl)cc1 -38.8%
C/C(N)=C(/C#N)C(=O)COC(=O)c1cc(-c2cccc(Br)c2)nc2ccccc12 -68.3%
COc1cc2nc(N3CCCN(C)CC3)nc(NC3CC3)c2cc1OC -1.84%
C/C(=N/NS(=O)(=O)c1ccccc1)c1ccc(NC(=O)C(F)(F)F)cc1 3.78%
O=[N+]([O-])c1c(NCCO)cc(Sc2nc3ccccc3s2)c2nonc12 -56.6%
O=C(CSc1nc2ccccc2o1)N/N=C/c1ccccc1C(=O)O 30.4%
COc1cc2[nH]c(C)c(CCN3CCN(c4ccccc4)CC3)c2cc1OC 8.7%
SCc1nc2ccc(Cl)cc2[nH]1 -28.9%
Cc1cccc(NC(=O)CSCC(=O)Nc2nnc(C3CC3)s2)c1 -38.4%
COc1ccccc1C(=O)Nn1cnnc1 -5.05%
COc1ccc(NC(=O)CSc2ccc(-c3ccco3)nn2)c(OC)c1 -0.876%
COc1ccccc1Cn1c(CO)nc2ccccc21 0%
COc1cccc(NC(=O)N(Cc2cn(C)c3ccccc23)C2CCCCCC2)c1 -54.9%
COc1ccc(C2NC(=O)N(C)C3=C2C(=O)N(c2ccc(C(=O)O)cc2)C3)cc1 (configuration not stated) 8.52%
CCOC(=O)c1ccc(NC(=O)CCn2cnnn2)cc1 -5.89%
COc1ccc(-n2c(SCC(N)=O)nc3c(oc4ccccc43)c2=O)cc1 10.5%
O=C(Cn1c(=O)n(Cc2ccccc2)c(=O)c2sc3ccccc3c21)Nc1ccccc1F 1.09%
Cc1cc(N2CCN(c3cccc(C(F)(F)F)c3)CC2)n2nc(-c3ccccc3)nc2n1 -34.4%
COc1ccc(-c2cc(NCc3ccc(F)cc3)n3cnnc3n2)cc1 11.7%
Cn1c(=O)nc2n(-c3ccc(Br)cc3)c3cccc(Cl)c3cc-2c1=O -11.7%
CCC(CC)NC(=O)CSc1nnc(-c2c[nH]c3ccccc23)o1 0%
O=C(CSc1ncc(S(=O)(=O)c2ccc(Br)cc2)c(=O)[nH]1)Nc1ccc2c(c1)OCCO2 15.7%
CC(=O)c1ccc(NC(=O)CCc2nc(-c3ccc(C)cc3)no2)cc1 0%
OC(CBr)C[n+]1cccc2cc(Br)ccc21 (configuration not stated) -19.2%
CC(C)(C)c1ccc(Oc2ccc(N)cc2)cc1 -82.1%
COc1ccc(Cn2c(=O)[nH]c3cc(C(=O)N4CCN(C(=O)c5ccco5)CC4)ccc3c2=O)cc1 -22.8%
CCc1ccc2nc(Nc3ncc(C(C)=O)c(C)n3)nc(C)c2c1 0.142%
Cc1snc(SCc2c(F)cccc2Cl)c1C#N -0.438%
Cc1ccc2c(c1)-c1c(cnn1CC(=O)Nc1ccccc1C#N)CO2 -22.3%
CC(=O)N1CCc2cc(Br)cc(S(=O)(=O)CCC(=O)NCCc3ccc(Cl)cc3)c21 -2.1%
CSc1nn(Cc2cccc(C)c2)c(N)c1S(=O)(=O)c1ccccc1 -23%
Cc1[nH]c2ccccc2c1C(c1ccccc1)c1cccs1 (configuration not stated) -62.9%
CCOc1cc(C2c3c(-c4ccc(Br)cc4)n[nH]c3C(=O)N2c2ccc(Cl)cc2)ccc1O (configuration not stated) -76.9%
CCn1c2ccc(F)cc2c2nnc(SCCN3CCOCC3)nc21 -40.1%
CC1(C)C=Cc2c(ccc(C(=O)/C=C/c3ccccc3)c2O)O1 37.3%
Cc1cccc(C(=O)OC(C)CN2CCCC2)c1 (configuration not stated) -7.76%
COc1ccc(NC(=O)COC(=O)c2n[nH]c3ccccc23)c(OC)c1 -36.1%
COC(=O)c1ccccc1NC(=O)c1cnn(-c2ccc(F)cc2)c1-n1cccc1 -37%
O=C(Nc1cccc2cccnc12)c1cccc2c(Br)cccc12 -31.4%
Cc1nc2ccc(S(=O)(=O)NC(C(=O)NCc3ccccc3Cl)C(C)C)cc2s1 (configuration not stated) 12.6%
Cc1cc(C)cc(-n2c(SCC(=O)NCC3CCCO3)nc3c([nH]c4ccccc43)c2=O)c1 (configuration not stated) -50.7%
Cc1ccc2c(c1)c1c(c(=O)n(-c3ccccc3)c(=O)n1CC(=O)c1ccc(Cl)cc1)n2C 3.56%
C[N+]1(CC(=O)c2cccs2)CCOCC1 2.95%
CCCCN1CC(c2nc3ccccc3n2CCCCOc2ccc(C)cc2C)CC1=O (configuration not stated) -27.3%
Cc1ccc(OCCSc2nc3ccc(NC(=O)COc4ccc(C)cc4)cc3s2)cc1 18.4%
Cc1ccc(/C=N/NC(=O)Cn2ccc(C(F)(F)F)n2)o1 -2.27%
CSc1ccc(CCNC(=O)c2cnn(-c3ccccc3)c2-n2cccc2)cc1 0%
CCCN(CCC)S(=O)(=O)c1ccc(C(=O)Nc2sc3c(c2C(=O)OC)CCN(CC)C3)cc1 -3.04%

Potency, active:
Cc1ccn(-c2cccc(-n3ccc(C)n3)n2)n1 12.6 µM
O=C(Nc1ccc([N+](=O)[O-])cc1)OCCc1ccccn1 2.82 µM
Fc1cccc(Cl)c1CSc1ccc(-c2ccco2)nn1 3.55 µM
Cc1ccc(-n2c(SCC(=O)N3CCC(C(=O)O)CC3)nc3ccccc3c2=O)cc1C 4.47 µM
COc1ccc(C(=O)Nc2ccc(F)cc2F)cc1 6.31 µM
CC(=O)Nc1ccc(C=Cc2ccc([N+](=O)[O-])cc2)cc1 1.78 µM
O=C(O)c1ccccc1CSc1nc2ccccc2s1 5.62 µM
CC(=O)c1cc(C#N)c(SCC(=O)Nc2nccs2)nc1C 2 µM
COCn1c(COc2ccccc2)nc2ccccc21 12.6 µM
Cc1cccc2nc(CNc3ccc(F)cc3)cn12 12.6 µM
O=C(NCC1CCCO1)c1cc2c(s1)CCCC2 (configuration not stated) 5.62 µM
Cc1ccsc1C(=O)NCCc1ccco1 4.47 µM
O=c1c(-c2ccccc2)coc2cc(O)ccc12 12.6 µM
O=C(Nc1cccc(F)c1)NC1CCCCCCC1 3.55 µM
CCc1cccc(NC(=O)CSc2nccn2C)c1 12.6 µM
O=C(Nc1ccccc1C(F)(F)F)c1cc(-c2ccc(O)cc2)on1 11.2 µM
O=[N+]([O-])c1cccc(/C=N/Nc2ncc(Br)cn2)c1 4.47 µM
CCn1nnnc1SCC(=O)c1ccc(C)cc1C 6.31 µM
